The structures appear in SMILES notation. Out of some 94,000 compounds screened, about 4,000 (4.3%) were called active. A call without a number means that no potency is given here. Inconclusive results (about 29%) are left out. The call rests on the fitted dose curve; in most records, active means well fitted inhibition curve with a large enough effect; inconclusive means small, poorly fitted or top-dose-only effect; inactive means no such curve, though single readings can be large or run the other way. For the sample, actives were picked, then their nearest neighbours and some compounds at random.
Potency means the concentration at half of the fitted maximal effect.

The assay can be described thus: Cytotoxic Profiling in NIH 3T3 Cell Line of Diverse Libraries Using Quantitative High-Throughput Screening. Further: nearly all actives have a fitted effect of over 55% in size. The following applies: NIH 3T3 viability, CellTiter-Glo ATP luminescence, 48-72 h; series mostly up to 96.7 µM. Summed up: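 Luminescent ATP readout (CellTiter-Glo, 10 min RT) after 48 or 72 hr compound exposure of NIH 3T3 cells seeded at 400 cells/well in 1536-well format; quantitative HTS.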
Regarding `O=C(c1ccc2cc[nH]c2c1)N1CCN(Cc2cnc[nH]2)CC(O)C1` (stereo not drawn), the Potency result was “inactive”.
With `O=C(CCc1nnn2c1CN(C(=O)NCCc1ccccc1)CC2)NC1CC1`, the Potency entry is “inactive”.
Consider `CN(C)C(=O)N1CCCC1C(=O)N1CCC(c2nc3ccncc3[nH]2)C1` (stereo not drawn), for which the Potency result is “inactive”.
For `COc1cccc(CC(=O)N2CCC(N3C(=O)CCC3C(=O)NCc3ccccc3)CC2)c1` (stereo not drawn) the value was “inactive”.
As to `Cc1nn(-c2ccc(C(C)C)cc2)c(C)c1[C@@H]1C=C[C@@H](NC(=O)Nc2ccccc2)C1`, the Potency was 50.1 µM (active).
On to `Cc1ccc(Nc2ccnc(N3CCCC3C(=O)N3CCC(Cc4ccccc4)CC3)n2)cc1` (stereo not drawn), for which the Potency was 20 µM (active).
For `COCC(=O)N[C@@H]1CN(Cc2ccc(F)c(OC)c2)C[C@H]1CO`, the Potency entry was “inactive”.
Then `CCN1CCc2[nH]cnc2C12CCN(C(=O)C1CCc3ccccc3C1)CC2` (stereo not drawn), with “inactive”; and `Cc1ccc(F)cc1S(=O)(=O)N1CCC(OC2CCN(Cc3ccccc3)CC2)CC1`, with 35.5 µM (active); and `COC(=O)[C@@H]1C[C@H](NC(=O)c2cc(OC)nc(OC)n2)CN1C`, with “inactive”.
For `O=C(NC1CCN(c2nc3ncccc3o2)CC1)c1ccc(F)cc1`, the Potency entry is “inactive”.
For `Cc1cccc(Nc2nc(N)nc(CN3CCC4(CC3)OCCCC4O)n2)c1` (stereo not drawn) the value was “inactive”.
In the case of `O=C1CO[C@H]2CN(C3CCC3)C[C@H]2N1Cc1ccc(OC(F)(F)F)cc1`, the Potency is 89.1 µM (active).
Then `Cc1cc(N)n(CC(=O)N[C@@H]2COCC[C@@H]2OCc2c(C)noc2C)n1`, with “inactive”.
Take `CCOc1ccc(NC(=O)C2(Cc3cccnc3)CCCCC(=O)N2)cc1` (stereo not drawn): the Potency result was “inactive”.
For the compound `CC(=O)N1CCCC(c2nn(-c3ccccc3)c(=O)[nH]2)C1` (stereo not drawn), the Potency result was “inactive”.
For `O=C(NC1CCN(c2cc(-c3ccc(F)cc3)[nH]n2)C1)c1cc2ccccc2[nH]1` (stereo not drawn) the value was 39.8 µM (active).
`COc1ccccc1-c1ccc(C(=O)N2CCC(C(=O)NC3CC3)CC2)cc1`: the Potency result was “inactive”.
In the case of `COc1ccc(CNC(=O)[C@@H]2Cc3cn(Cc4ccncc4)c4cccc(c34)[C@H](CC(C)C)N2)cc1`, the Potency is 79.4 µM (active).
As for `CC1(CNc2ccccc2)COc2ccc(C(=O)NCc3cccc(F)c3)cc2N1` (stereo not drawn), the Potency was 39.8 µM (active).
As to `Cc1cc(C2CCCN2C(=O)c2ccccc2)on1` (stereo not drawn), the Potency result is “inactive”.
Then `CC(=O)NC[C@@H]1C=C(C)[C@H](CC(=O)N2CCCC2)C[C@H]1C(C)C`, with “inactive”.
`O=C(NC1CCCN(Cc2ccc(-c3cncnc3)cc2)C1)C1CCCC1` (stereo not drawn): the Potency result was “inactive”.
In the case of `Cc1ccc(C(=O)N2C[C@@H](CO)[C@H](c3ccncc3)C2)c(C)c1`, the Potency result is “inactive”.
Regarding `O=C1NC[C@@H](CCC(=O)N2CCN(c3ccccn3)CC2)N2C[C@@H](NCc3ccccc3)C[C@@H]12`, the Potency entry was “inactive”.
Then `O=C(NC1CCC(n2cc(C(=O)N3CCCC3)nn2)CC1)C(c1ccccc1)C1CCCC1` (stereo not drawn), with “inactive”.
For the compound `Cn1cnc(S(=O)(=O)N2CCC(c3noc(-c4ccccc4)n3)C2)c1` (stereo not drawn), the Potency result is “inactive”.
For `COCCNC(=O)[C@@H]1C[C@H](Oc2cccnc2)CN1C(=O)c1nccn1C` the value was “inactive”.
On to `COc1ccc(CCC(=O)N2CCCC3(CC2)CN(C)C(=O)O3)cc1OC` (stereo not drawn), for which the Potency entry was “inactive”.
Then `COc1ccc(O[C@H]2COCCN(Cc3nccn3C)C2)cc1`, with “inactive”; and `O=C(NC1CCN(c2cc(-c3ccc(Cl)cc3)[nH]n2)C1)c1c[nH]c2ccccc12` (stereo not drawn), with 39.8 µM (active); and `CSc1ccc(-c2cccc(CN3CCC(N[S+](=O)([O-])c4cccs4)CC3)c2)cc1`, with 12.6 µM (active).
Turning to `COc1ccc(NC(=O)CC2CCOCC2)cc1`, the Potency entry was “inactive”.
For `CCOc1cc(C)c(CN2C[C@@H](CN(C)C)C[C@H](CO)C2)cc1C(C)C` the value was 31.6 µM (active); for `CCn1cc(CN2CCCCCNC(=O)[C@@H]3CCC[C@@H]32)cn1`, “inactive”; for `COc1ccc(-c2ccc(C(=O)NCc3ccc(F)cc3)cc2)nn1`, “inactive”.
For `O=C1NC2(Cc3ccccc31)CN([S+](=O)([O-])c1cccc(C(F)(F)F)c1)C2` the value was “inactive”.
For `CCn1nc(C)cc1C(=O)N[C@H]1[C@H](O)[C@H](O)C[C@@H]1c1cccnc1` the value was “inactive”; for `O=C(NCc1ccc(F)cc1)C1CCN(c2nccc(Nc3ccccc3F)n2)CC1`, 44.7 µM (active).
On to `CN(C)CCNC(=O)C(C)(C)Oc1nn(Cc2cccc(Cl)c2)c2ccccc12`, for which the Potency was 10 µM (active).
In the case of `CC(C)CNc1ncnc2c1CN(C1CCC1)C(=O)CN2C`, the Potency entry is “inactive”.
As to `Cc1noc([C@@H]2CN(S(=O)(=O)c3cccs3)C[C@H]2C(N)=O)n1`, the Potency entry was “inactive”.
For `N[C@@H](Cc1cnc[nH]1)C(=O)N1CCC(c2cc(N3CCCC3)ncn2)CC1`, the Potency entry is “inactive”.
For `COc1ccc(C2Cn3cnc(C(=O)N4CCC(C(=O)NC5CCCC5)CC4)c3CO2)cc1` (stereo not drawn) the value was “inactive”; for `COCCN1CCC2(CCC1=O)CCN(C(=O)Nc1cc(Cl)ccc1C)CC2`, “inactive”; for `CS(=O)(=O)N1C[C@H]2CCN(C(=O)c3ccc(=O)[nH]c3)C[C@H]21`, “inactive”.
For `COC(=O)CNC(=O)C1CCN(Cc2ccccc2-c2ccccc2F)CC1` the value was “inactive”.
For `c1ccc(CO[C@@H]2CO[C@H]3[C@@H]2OC[C@@H]3n2nnnc2SCc2ccco2)cc1` the value was 89.1 µM (active); for `O=C(C1CC1)N1CCn2c(nn(-c3ccc(F)cc3)c2=O)C1`, “inactive”.
Regarding `COc1ccc(CNC(=O)[C@H]2O[C@H](CCN3CCN(C)CC3)CC[C@@H]2O)cc1`, the Potency result was “inactive”.
For `Cn1nc(C2CCN(C(=O)c3cccc(Cl)c3)CC2)[nH]c1=O`, the Potency result is “inactive”.
For the compound `COCC1CN(C(C)=O)CC12CCN(C(=O)C1CC=CCC1)CC2` (stereo not drawn), the Potency result was “inactive”.
Regarding `COc1ccc(C(C)NC(=O)CN2C(=O)C(c3ccccc3)=NC2(C)C)cc1` (stereo not drawn), the Potency entry was “inactive”.
For `CNC(=O)C1CCN(c2nccc(Nc3ccccc3F)n2)CC1` the value was “inactive”; for `COCCCNC(=O)c1ccc2oc(-c3ccc(OC)nc3)nc2c1`, “inactive”.
On to `O=C(NCc1cccc(C(F)(F)F)c1)c1nn(CCOc2ccccc2)c2c1CNCC2`, for which the Potency is 15.8 µM (active).
For the compound `CN1C(=O)CC[C@]2(C(=O)NCC3CCCCC3)CCCC[C@@H]12`, the Potency result was “inactive”.
On to `CC(=O)N1CCC[C@@H]1C(=O)N1CCC(N2CCOC2=O)CC1`, for which the Potency result is “inactive”.
For `COc1ccccc1C(=O)N1CCCN(CCc2ccccc2)c2ccccc21` the value was 31.6 µM (active); for `Cc1ccc(OCc2nc(C3CCN(C(=O)c4noc(C)c4CN4CCCCC4)CC3)no2)cc1`, 31.6 µM (active).
Then `COc1ccc(OCC2CCN(CC3(O)CCCNC3)CC2)cc1` (stereo not drawn), with 44.7 µM (active).
Consider `O=C(NC1CC1)C1CCCN(c2nc3ncccc3o2)C1` (stereo not drawn), for which the Potency entry is “inactive”.
Then `CN1C[C@@H](NC(=O)c2ccc(C#N)cc2)C[C@H]1c1nc(-c2ccc(OC(F)(F)F)cc2)no1`, with 39.8 µM (active).
For `O=C1C(N2CCN(S(=O)(=O)c3ccccc3)CC2)CCN1CCc1ccccc1` (stereo not drawn) the value was “inactive”.
For `Cc1cccc(-c2noc([C@@H]3Cc4nc[nH]c4CN3C(=O)CCC(=O)O)n2)c1` the value was “inactive”; for `Cc1ccc(CN2CCC(C3CCN(S(C)(=O)=O)CC3)C2)nc1` (stereo not drawn), “inactive”.
Take `O=C(c1cccnc1)N1CCC2(CCCN(C3CCOCC3)C2=O)C1` (stereo not drawn): the Potency entry is “inactive”.
In the case of `CNC(=O)N1CCC(N2CC(OCC3CC3)C23CCCCC3)CC1` (stereo not drawn), the Potency result is “inactive”.
Take `CCn1nc(C)c(-c2cc(C(=O)N3CCCCCCNC(=O)[C@@H]4CCCC[C@@H]43)no2)c1C`: the Potency entry is “inactive”.
Consider `CN1C[C@@H](NC(=O)COc2ccccc2)C[C@H]1c1nc(-c2ccc3c(c2)OCO3)no1`, for which the Potency entry was “inactive”.
For `COc1ccc(CC(=O)NC2CCCc3c2[nH]c2ccccc32)cc1` (stereo not drawn) the value was 31.6 µM (active).
Then `CN(C)C(=O)C1CN(C(=O)C2CCCC2)CC12CCOCC2` (stereo not drawn), with “inactive”; and `Cc1cccc(OCCc2noc(C3CCCN3C(=O)c3ccnn3C)n2)c1` (stereo not drawn), with “inactive”.
For `O=C(c1cn[nH]c1)N1CC2(CN(Cc3cccc(Cl)c3)CC2COc2ccccc2)C1` (stereo not drawn) the value was 79.4 µM (active); for `CCOc1cc(=O)n2c(c1C(=O)NCCc1ccccc1)CCCCC2`, “inactive”; for `CCOc1ccc(-c2noc(-c3ncn4c3COC(c3ccc(OC)cc3)C4)n2)cc1` (stereo not drawn), “inactive”.
Consider `Cc1nc(C(=O)N2CC[C@H](NS(=O)(=O)c3cccs3)C[C@H]2C(=O)N[C@H](Cc2c[nH]c3ccccc23)C(N)=O)cs1`, for which the Potency result was “inactive”.
`CCNC(=O)[C@@H]1C[C@@H](NC(=O)c2csc(C)c2CC)CN1C1CCCC1`: the Potency entry was “inactive”.
For `Cc1ccc(-c2cc(N3CCC(CNC(=O)c4ccc(N(C)C)cc4)CC3)n[nH]2)cc1`, the Potency result was “inactive”.
Turning to `COc1ccc(CN[C@@H]2CCC[C@@H](C(=O)NCc3cc(C)on3)CC(=O)N(C)C2)cn1`, the Potency entry was “inactive”.
Then `Cc1oc2ccn(Cc3ccccc3F)c(=O)c2c1C(=O)NCCCN1CCCCC1C` (stereo not drawn), with 39.8 µM (active).
For `CCCOc1cc(C)c2c(c1C)C[C@H](C(C)C(=O)N1CCOCC1)CC2` (stereo partly drawn) the value was “inactive”; for `COCCNc1ncc(C(=O)O)c(C)n1`, “inactive”; for `CN1CCCN(C(=O)c2ccccc2OC(F)(F)F)c2ccccc21`, “inactive”.
Then `CCc1c(C)nn(CCNc2ncnc3c2c(C)nn3C)c1C`, with “inactive”.
Regarding `CC(C)NC(=O)C1CCC(=O)N1C1CCN(C(=O)c2ccc3c(c2)OCO3)CC1` (stereo not drawn), the Potency result is “inactive”.
Regarding `Cc1nc2scc(CC(=O)NC(C)C)n2c(=O)c1-c1cc(C)n(-c2cccc(Cl)c2)n1`, the Potency entry was “inactive”.
Then `O=[S+]([O-])(c1cccc(C(F)(F)F)c1)N1CCC2(CCN(CCc3ccccc3)c3ccccc3O2)CC1`, with “inactive”; and `O=C(Nc1ccc2ncnc(N3CCCCC3)c2c1)c1ccc2c(c1)OCO2`, with “inactive”; and `CCOCCOC1CCN(C(=O)NCc2ccc(F)cc2)CC1`, with “inactive”.
For `Cc1noc(-c2ccccc2OC2CCN(C(=O)c3cnccc3C)C2)n1` (stereo not drawn) the value was “inactive”; for `COc1ccc(OC2CCN(C(C)=O)CC2)c(C(=O)N(C)Cc2ccc3nccnc3c2)c1`, “inactive”.
For the compound `O=C(NCC1CCOCC1)c1ccc2[nH]ccc2c1`, the Potency result is “inactive”.

Values taken from PubChem BioAssay AID1345082 (National Center for Advancing Translational Sciences (NCATS), 2018).
